“And” between values parts separate entries of the source, which are not always exact repeats. Equal entries are not always repeated. Hit rate of the full screen: of about 5,500 compounds, about 2,000 (36%) were called active. Inconclusive results (about 18%) are left out. Rule as the data show it: active = normalized growth mostly below about 0.91 (no sharp cut-off); inconclusive = no clear call, values can overlap the other calls; inactive = mostly above about 0.92. This is one part of the list.
Test: chemical genetic growth profiling, strain panel (AID 1159580);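 also: tested at 20 µM; growth read once vehicle control cultures reached saturation at 30 °C; 1 = growth at the plate median or of vehicle wells; lower values mean less growth of the strain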
Details: S. cerevisiae deletion strains, growth OD

Measured: normalized growth

O=c1ccc2cc(O[C@@H]3O[C@H](CO)[C@@H](O)[C@H](O)[C@H]3O)c(O)cc2o1
inactive: locus YAL013W, strain DEP1, hits give low values 1.04 | locus YAL021C, strain ccr4, hits give low values 0.991 | locus YAL026C, strain drs2, hits give low values 0.997 | locus YAL030W, strain snc1, hits give low values 0.971 | locus YBL061C, strain skt5, hits give low values 0.972 | locus YBR009C, strain hhf1, hits give low values 1.01 | locus YBR021W, strain FUR4, hits give low values 1.06 | locus YBR023C, strain chs3, hits give low values 0.983 | locus YBR171W, strain sec66, hits give low values 0.956 | locus YBR229C, strain ROT2, hits give low values 1.02 | locus YBR231C, strain swc5, hits give low values 0.982 | locus YBR279W, strain paf1, hits give low values 0.988 | locus YCL011C, strain gbp2, hits give low values 0.99 | locus YCL016C, strain dcc1, hits give low values 0.999 | locus YCL029C, strain bik1, hits give low values 0.998 | locus YCL061C, strain MRC1, hits give low values 0.983 | locus YCL069W, strain vba3, hits give low values 0.977 | locus YCR088W, strain abp1, hits give low values 0.978 | locus YDL005C, strain med2, hits give low values 0.958 | locus YDL035C, strain GPR1, hits give low values 1.04 | locus YDL040C, strain nat1, hits give low values 0.976 | locus YDL074C, strain BRE1, hits give low values 1.02 | locus YDL101C, strain DUN1, hits give low values 1.01 | locus YDL134C, strain PPH21, hits give low values 1.02 | locus YDL185W, strain tfp1, hits give low values 1 | locus YDL192W, strain arf1, hits give low values 0.991 | locus YDR001C, strain nth1, hits give low values 0.987 | locus YDR069C, strain doa4, hits give low values 0.977 | locus YDR101C, strain arx1, hits give low values 0.995 | locus YDR137W, strain rgp1, hits give low values 1 | locus YDR159W, strain sac3, hits give low values 0.978 | locus YDR162C, strain NBP2, hits give low values 1.04 | locus YDR195W, strain ref2 0.875 | locus YDR297W, strain sur2, hits give low values 0.988 | locus YDR318W, strain mcm21, hits give low values 0.999 | locus YDR334W, strain swr1, hits give low values 0.982 | locus YDR335W, strain msn5, hits give low values 0.995 | locus YDR388W, hits give low values 0.986 | locus YDR392W, strain spt3, hits give low values 1.02 | locus YDR502C, strain sam2, hits give low values 0.993 | locus YEL003W, strain gim4, hits give low values 0.986 | locus YEL037C, strain rad23, hits give low values 0.982 | locus YEL061C, strain CIN8 (second series), hits give low values 0.974 | locus YEL061C, strain CIN8, hits give low values 1.01 | locus YER015W, strain faa2, hits give low values 0.992 | locus YER016W, strain bim1, hits give low values 0.983 | locus YER110C, hits give low values 0.99 | locus YER111C, strain swi4, hits give low values 0.961 | locus YER155C, strain BEM2 (second series), hits give low values 0.927 | locus YER155C, strain BEM2, hits give low values 1 | locus YER167W, strain BCK2, hits give low values 1.02 | locus YFR010W, strain ubp6, hits give low values 0.974 | locus YGL078C, strain dbp3, hits give low values 0.997 | locus YGL086W, strain mad1, hits give low values 0.979 | locus YGL167C, strain pmr1, hits give low values 0.964 | locus YGL173C, strain kem1, hits give low values 0.977 | locus YGL227W, strain vid30, hits give low values 0.981 | locus YGL240W, strain doc1, hits give low values 0.981 | locus YGL248W, strain PDE1, hits give low values 1.03 | locus YGL253W, strain hxk2, hits give low values 0.994 | locus YGR135W, strain pre9, hits give low values 0.995 | locus YGR252W, strain gcn5, hits give low values 0.997 | locus YHR013C, strain ard1, hits give low values 0.963 | locus YHR027C, strain rpn1, hits give low values 0.978 | locus YHR030C, strain SLT2, hits give low values 1.01 and 1.03 | locus YHR079C, strain IRE1 (second series), hits give low values 0.99 | locus YHR079C, strain IRE1, hits give low values 1.02 | locus YHR094C, strain hxt1, hits give low values 0.995 | locus YHR129C, strain ARP1, hits give low values 1.02 | locus YHR142W, strain chs7, hits give low values 0.982 | locus YHR200W, strain rpn10, hits give low values 0.999 | locus YIL066C, strain RNR3, hits give low values 1.05 | locus YIL073C, strain SPO22, hits give low values 1.02 | locus YIL125W, strain kgd1, hits give low values 0.995 | locus YIR030C, strain dcg1, hits give low values 0.986 | locus YJL092W, strain hpr5, hits give low values 0.994 | locus YJL095W, strain BCK1 (second series), hits give low values 0.973 | locus YJL095W, strain BCK1, hits give low values 1.01 and 1.02 | locus YJL115W, strain asf1, hits give low values 0.971 | locus YJL129C, strain trk1, hits give low values 0.993 | locus YJL134W, strain LCB3, hits give low values 1.01 | locus YJL154C, strain vps35, hits give low values 0.98 | locus YJL164C, strain tpk1, hits give low values 0.991 | locus YJL166W, strain qcr8, hits give low values 0.962 | locus YJL168C, strain set2, hits give low values 0.987 | locus YJL187C, strain SWE1 (second series), hits give low values 1.01 | locus YJR043C, strain POL32, hits give low values 1.04 | locus YJR066W, strain TOR1, hits give low values 0.954 | locus YKL009W, strain mrt4, hits give low values 0.978 | locus YKL068W, hits give low values 1 | locus YKL085W, strain MDH1 (second series), hits give low values 0.996 | locus YKL085W, strain MDH1, hits give low values 0.996 | locus YKL160W, strain elf1, hits give low values 0.992 | locus YKR001C, strain vps1, hits give low values 0.983 | locus YKR026C, strain gcn3, hits give low values 0.964 | locus YKR091W, strain srl3, hits give low values 0.971 | locus YLL001W, strain dnm1, hits give low values 0.962 | locus YLL026W, hits give low values 0.988 | locus YLL041C, strain sdh2, hits give low values 0.971 | locus YLR027C, strain aat2, hits give low values 0.983 | locus YLR039C, strain RIC1, hits give low values 1.03 | locus YLR058C, strain SHM2, hits give low values 1.02 | locus YLR102C, strain apc9, hits give low values 1 | locus YLR113W, strain HOG1, hits give low values 1.01 | locus YLR221C, strain rsa3, hits give low values 1.03 | locus YLR258W, strain gsy2, hits give low values 0.973 | locus YLR262C, strain YPT6 (second series), hits give low values 0.955 | locus YLR262C, strain YPT6, hits give low values 1.08 | locus YLR268W, strain sec22, hits give low values 0.989 | locus YLR320W, strain mms22, hits give low values 0.984 | locus YLR330W, strain CHS5, hits give low values 1.02 | locus YLR342W, strain FKS1 (second series), hits give low values 1.03 | locus YLR342W, strain FKS1, hits give low values 0.973 | locus YLR357W, strain rsc2, hits give low values 0.96 | locus YLR370C, strain arc18, hits give low values 0.989 | locus YLR371W, strain rom2, hits give low values 0.993 | locus YLR384C, strain iki3, hits give low values 0.97 | locus YLR418C, strain cdc73, hits give low values 1.03 | locus YML016C, strain PPZ1, hits give low values 1.02 | locus YML032C, strain rad52, hits give low values 1.01 | locus YML120C, strain ndi1, hits give low values 0.978 | locus YML124C, strain tub3, hits give low values 0.991 | locus YMR058W, strain fet3, hits give low values 0.978 | locus YMR078C, strain ctf18, hits give low values 0.99 | locus YMR125W, strain sto1, hits give low values 0.97 | locus YMR129W, hits give low values 0.991 | locus YMR205C, strain PFK2, hits give low values 0.962 | locus YMR223W, strain ubp8, hits give low values 0.99 | locus YMR231W, strain pep5, hits give low values 0.971 | locus YMR307W, strain GAS1, hits give low values 1.09 | locus YNL067W, strain RPL9B, hits give low values 1.01 | locus YNL071W, strain lat1, hits give low values 0.993 | locus YNL128W, strain TEP1, hits give low values 1.03 | locus YNL183C, strain NPR1, hits give low values 0.962 | locus YNL209W, strain ssb2, hits give low values 0.993 | locus YNL233W, strain BNI4, hits give low values 1.01 | locus YNL248C, strain rpa49, hits give low values 1.01 | locus YNL250W, strain rad50, hits give low values 1.02 | locus YNL271C, strain bni1, hits give low values 0.993 | locus YNL298W, strain CLA4, hits give low values 0.985 | locus YNL307C, strain MCK1, hits give low values 1 | locus YNL322C, strain KRE1 (second series), hits give low values 0.947 | locus YNR049C, strain mso1, hits give low values 0.973 | locus YNR052C, strain pop2, hits give low values 0.994 | locus YOL012C, strain htz1 0.76 | locus YOL147C, strain pex11, hits give low values 0.996 | locus YOR001W, strain rrp6, hits give low values 0.987 | locus YOR061W, strain CKA2, hits give low values 1.02 | locus YOR069W, strain VPS5, hits give low values 1.01 | locus YOR070C, strain gyp1, hits give low values 0.981 | locus YOR080W, strain dia2, hits give low values 0.948 | locus YOR083W, strain WHI5, hits give low values 0.981 | locus YOR106W, strain vam3, hits give low values 0.97 | locus YOR136W, strain idh2, hits give low values 0.991 | locus YOR144C, strain elg1, hits give low values 0.999 | locus YOR184W, strain ser1, hits give low values 0.997 | locus YOR231W, strain MKK1, hits give low values 1.04 | locus YOR265W, strain rbl2, hits give low values 0.984 | locus YOR270C, strain vph1, hits give low values 1 | locus YOR290C, strain snf2, hits give low values 1 | locus YOR316C, strain cot1, hits give low values 0.991 | locus YPL051W, strain arl3, hits give low values 0.99 | locus YPL078C, strain atp4, hits give low values 0.962 | locus YPL106C, strain sse1, hits give low values 0.962 | locus YPL240C, strain hsp82, hits give low values 0.968 | locus YPL241C, strain CIN2, hits give low values 1.01 | locus YPL256C, strain CLN2, hits give low values 1.02 | locus YPR119W, strain clb2, hits give low values 0.99 | locus YPR141C, strain kar3, hits give low values 0.996 | locus YPR163C, strain tif3, hits give low values 0.987 | locus YPR167C, strain met16, hits give low values 0.986 | strain wtn01, hits give low values 0.997

Source: PubChem BioAssay AID1159580 (chemical genetic matrix, 2015)
